# Active and inactive are the calls of the source. How the source made its calls: active means hit-call score of the fitted dose curve at least 0.9, where 1 is the maximum; inactive means score below 0.9.
# Read-out: MicroRNA 122 (MIR122), gene 406906
# Assay: LTEA_HepaRG_MIR122: Life Technologies and Expression Analysis (LTEA) Assay for MicroRNA 122 (MIR122) using HepaRG (AID 2283516)
# Conditions: mRNA level, 48 h; actives raise or lower the signal
# Experimental: LTEA_HepaRG is a cell based, multiplexed-readout assay that uses HepaRG, a human liver cell line, with measurements taken at 48 hours after chemical dosing on a 96-well plate.LTEA_HepaRG_MIR122 is one of 102 assay component(s) measured in the LTEA HepaRG cell culture assay. It is a marker of MicroRNA.Data from the assay component LTEA_HepaRG_MIR122 was analyzed into 1 endpoint. This assay endpoint, LTEA_HepaRG_MIR122, was analyzed with bidirectional fitting relative to DMSO as the negative control and baseline of activity. Using a type of inducible reporter, measures of mRNA induction for gain or loss-of-signal activity can be used to understand regulation of transcription factor activity. To generalize the intended target to other relatable targets, this assay endpoint is annotated to the microrna intended target family, where the subfamily is post-transcriptional regulation.
# A total of 1060 chemcials from the ToxCast library were tested in eight-point concentration-response experiments. Cell culture and cytotoxicity assays were conducted at Thermo Fisher Scientific's Custom Services facility (Madison, WI). A single lot of human HepaRG cells (Thermo Fisher Scientific, Frederick, MD) was used for the cell culture experiments. 96-well format collagen type I coated plates of human HepaRG cells were prepared using established methods. Briefly, cryopreserved HepaRG cells were thawed, plated at a density of approximately 100,000 cells/well in HepaRG Thaw, Plate, and General Purpose media (HPRG770, Thermo Fisher Scientific), and incubated for 48 hours. 0.5% DMSO was selected as vehicle control to balance the requisite need of DMSO in HepaRG cultures to maintain differentiation (for example, baseline metabolism, proportions of hepatocytes vs. cholangiocytes), while enabling further hepatic receptor pathway activation (for example, PXR and CAR) in response to chemical exposure. 48 hours after plating, the culture medium was replaced with HepaRG Serum-Free Incudtion Media. Cells were exposed to each test chemical in duplicate and maintained in CO2 incubators for another 48 hours. Chemical plates were thawed to room temperature and 200x concentrations of treatment groups were prepared. 8-point conentration-reponse curves were made with the highest exposure at 100 uM, followed by half-log dilutions, all in 0.5% DMSO. Each test plate contained variouse controls, induction positive controls (1mM phenobarbital), cytotoxicity positive controls ([…] aflatoxin B1), vehicle controls (0.5% DMSO), and total lysis controls (0.5% DMSO). Cell morphology images were taken using an Essen IncuCyte FLR automated microscope, with six 96-well plates imaged in about 24 minutes. Images were captured and exported and JPEG files. Spent culture media was transfered to black-well plates for the LDH assay, and remaining media was sorted at -80 C for later use. Cells were treated with RLT buffer and frozen until shipped for gene expression analysis. Total RNA was isolated from the cell suspension in 75 uL of Buffer RLT (Qiagen, Germantown, MD 20874) by Quintiles/Expression Analysis (Durham, NC) using a custom isolation procedure. Total RNA from each plate well was transferred to a preamplification plate. Fluidigm's 96.96 Dynamic ArrayTM (Fluidigm, Amsterdam, the Netherlands) technology was used for gene expression analyses by quantitative reverse transcription polymerase chain reaction (qRT-PCR, performed by Quintiles/Expression Analysis, Durham, NC)89. Standard TaqManTM Assays (Applied Biosystems/ThermoFisher Scientific, Foster City, CA) were used to assess the expression of 93 genes selected based on their selectivity and sensitivity to important hepatic receptors known to be modulated by environmental chemicals; importance in human hepatocyte functionality; and hepatotoxicity. […]
SMILES,outcome,AC50
CCOC(=O)CCC(=O)OCC,inactive,
CCCCOC(=O)CCCCCCCCC(=O)OCCCC,inactive,
COC(=O)c1ccc(O)cc1,inactive,
CCCCCCCCCCCCCCCC,inactive,
CCCCCCOCCO,inactive,
Cc1nc(C)nc(N2C[C@@H](C)N(c3ccnc([C@@H](C)O)n3)[C@@H](C)C2)n1,inactive,
CN1CCCC1=O,inactive,
O=C(O)Cc1ccccc1Nc1c(Cl)cccc1Cl,inactive,
CC(C)c1ccc(C(=O)N=C(N)N)cc1S(C)(=O)=O,,0.334 µM (active)
CC(CO)OC(C)CO (stereo not given) (tested in a mixture with another compound),inactive,
CCCCCCC(=O)OCC,inactive,
NCC1(Cc2noc(=O)[nH]2)CCCCC1,inactive,
CC(=O)Oc1ccccc1C(=O)O,inactive,
Cc1ccc(C(C)C)c(O)c1,inactive,
CCc1c(C(=O)NN2CCCCC2)nn(-c2ccc(Cl)cc2Cl)c1-c1ccc(Br)cc1,,29.8 µM (active)
Cc1oc(-c2ccccc2)nc1CCOc1cccc2c1ccn2CCC(=O)O,,90.1 µM (active)
C1CCC(SSC2CCCCC2)CC1,inactive,
CCOc1ccc2c(c1)C(C)=CC(C)(C)N2,inactive,
C[C@]12C=CC(=O)C=C1CC[C@@H]1[C@@H]2C(=O)C[C@@]2(C)[C@H]1CC[C@]2(O)C(=O)CO,inactive,
Cc1ccccc1Cl,inactive,

SMILES,outcome,AC50
Clc1cc(Cl)c(Cl)cc1Cl,inactive,
NCCO,inactive,
CCCCCCCC=O,inactive,
CC(=O)OCCOCCOCCOC(C)=O,inactive,
C=CCOC(=O)c1ccccc1C(=O)OCC=C,inactive,
CC(C)(C)c1cc(O)c(C(C)(C)C)cc1O,,79.8 µM (active)
O=c1c(O)c(-c2ccc(O)c(O)c2)oc2cc(O)cc(O)c12,inactive,
CCCCCCCCCCCCCCCCCC(=O)O,inactive,
Cc1nc(-c2ccc3c(c2)CCN(CCC2CCC(NC(=O)/C=C/c4ccc(F)cc4)CC2)CC3)no1 (stereo not given),inactive,
CCCc1cc(=O)[nH]c(=S)[nH]1,inactive,
O=C(N[C@@H](Cc1ccccc1)[C@@H](O)C(=O)N1C[C@@H](O)[C@@H](O)C1)c1cc2cc(Cl)ccc2[nH]1,inactive,
CCOC(=O)C(C)(C)Oc1ccc(Cl)cc1,inactive,
CCCCN(CCCC)CCCC,inactive,
CC=Cc1ccc(O)c(OC)c1,inactive,
Cc1ccc(N(C)C)cc1,inactive,
COc1ccc(S(=O)(=O)N2C(=O)[C@@](c3ccccc3OC)(N3C[C@H](O)C[C@H]3C(=O)N(C)C)c3cc(Cl)ccc32)c(OC)c1,,50 µM (active)
Cc1cc(NC(=O)C(=O)O)cc(C)c1Oc1ccc(O)c2c1CCC2,inactive,
CC1(C)NC(=O)NC1=O,inactive,
Oc1ccc2ccccc2c1N=Nc1ccccc1,,9.92 µM (active)
COc1ccc2c(c1)c(CC(=O)O)c(C)n2C(=O)c1ccc(Cl)cc1,inactive,

# Source: PubChem BioAssay (EPA / NIEHS)
